# Values joined by “and” are separate entries in the source; they are usually repeats but may differ in a detail not shown here. Identical values can stand only once. Active and inactive are the calls of the source. Unless noted, the rule behind the calls is not given here.
# How the values were obtained:
# [1] = viability loss with induced miR-34 in A549 – imaging, A549 dox-inducible miR-34, nuclei and caspase counts, primary screen (AID 1347080;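 active = compounds whose cell count with miR-34 switched on is under 0.7 times the count with it off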); conditions: A549 miR-34 inducible, Hoechst nuclei count, 48 h
# [2] = compounds altering HSF1 focus formation in cells – imaging, Selleck Cancer Library (AID 1347162; in the data active = plate-normalised HSF1 focus index below about 0.46); conditions: human cells, HSF1 nuclear foci imaging, at 10 µM; SSMD: measured here: HSF1 foci SSMD mean; cell count: measured here: cell number; plate-normalised HSF1 focus index: stronger effect = lower value
# [3] = blockers of cellular phospholipid synthesis – cell-based, LOPAC library, screen 4, primary screen (AID 1347384); conditions: animal cells, phospholipid biosynthesis inhibition screen; at 10 µM
# [4] = galactose survival enhancers in mitochondrial complex I cybrids – cell-based, galactose medium, ATP luminescence, primary screen (AID 1645843;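 active = z-score of at least 1.8 in each of two replicates, scored against plate mean and spread of sample wells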;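 note: positive z means more ATP and so rescue of galactose-driven cybrid death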); conditions: complex I mutant cybrid cells, 72 h, stronger effect = higher value
# [5] = compounds altering viability of human ES cells (AID 493140); conditions: human embryonic stem cell survival screen; stronger effect = higher value;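 note: cells exposed to compounds for four days before counting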
# [6] = chitosan synthesis blockers in C. neoformans – flow cytometry, Cibacron Brilliant Red staining (AID 1347148); conditions: Cryptococcus neoformans chitosan, stronger effect = lower value; at 10 µM unless noted;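 note: compound exposure lasted three days at 37 degrees C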
# [7] = P. berghei load reduction in hepatocytes – cell-based, HepG2, luciferase luminescence, HepG2 viability, primary screen (AID 624349; in the data active = parasite load remaining mostly below about 12%, no sharp cut-off; inactive = mostly above about 10%;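 note: 100% = mean of DMSO negative control wells on the same plate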); conditions: P. berghei liver stage in HepG2, luciferase luminescence, concentration not given here; parasite load remaining: stronger effect = lower value; viability: measured here: HepG2 viability without parasites
# [8] = MELAS cybrid and Rieske KO viability enhancers – cell-based, MELAS cybrids, Rieske KO mouse fibroblasts, CellTiter-Glo, primary screen (AID 1508586;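 active = mean z-score across replicates of 1.96 or higher in either the MELAS or the Rieske mutant cell line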;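 note: z relative to plate mean and SD of compound and empty wells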); conditions: low glucose
# [9] = tested on: Hepatitis C virus NS3 helicase; experiment: blockers of NS3h binding to ssDNA – biochemical, fluorescence polarization, LOPAC1280 library, primary screen (AID 687035; in the data active = inhibition above about 37%); conditions: Purified HCV NS3 helicase, Cy5-dT15 ssDNA binding fluorescence polarization; stronger effect = higher value; concentration not given here
# [10] = compounds altering Cy5-DNA-NS3h complex signal – biochemical, LOPAC1280, artefact control for HCV NS3 helicase inhibitor project (AID 687037); conditions: Cy5-DNA-NS3h complex fluorescence interference counterscreen
# [11] = target: NAD(+) hydrolase SARM1 (Homo sapiens) (UniProt Q6SZW1); experiment: blocking NAD cleavage by SARM1 SAM-TIR – cell lysate, NAD-Glo luminescence (AID 1508614;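 active = compound whose remaining NAD level is above about 45 nM, limit read from the data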;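 note: higher remaining NAD means stronger inhibition of SARM1 NADase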); conditions: SAM-TIR HEK293T lysate NADase, at 1 µM, stronger effect = higher value
# [12] = compounds altering circadian rhythm period length – cell-based, LOPAC library, luminescence reporter (AID 2774); conditions: circadian reporter cells, at 7 µM, actives lie on both sides;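 note: values are relative to mean of DMSO wells on each plate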
# [13] = target: Mitogen-activated protein kinase 7 (Homo sapiens) (UniProt Q13164); experiment: Gal4-ERK5 driven luciferase induction – cell-based, HTS, primary screen (AID 1508626;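 active = luciferase signal above three times the same-plate solvent-only control wells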;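 note: luciferase driven by Gal4-ERK5 fusion binding five Gal4 sites before minimal TATA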); conditions: HeLa Gal4-ERK5 transactivation, 18 h, at 5 µM, stronger effect = higher value
# [14] = stronger effect = lower value, cell number ratio, induced over uninduced
# [15] = measured here: relative caspase fold change +Dox/-Dox
# [16] = measured here: total cells with miR-34 induction, stronger effect = lower value
# [17] = measured here: total cells without miR-34 induction
# [18] = MELAS cybrid survival, CellTiter-Glo 48 h, stronger effect = higher value
# [19] = Rieske KO mouse fibroblast survival, CellTiter-Glo 72 h
# NAD(+) hydrolase SARM1 (Homo sapiens), sequence (Q6SZW1 whole entry, looked up): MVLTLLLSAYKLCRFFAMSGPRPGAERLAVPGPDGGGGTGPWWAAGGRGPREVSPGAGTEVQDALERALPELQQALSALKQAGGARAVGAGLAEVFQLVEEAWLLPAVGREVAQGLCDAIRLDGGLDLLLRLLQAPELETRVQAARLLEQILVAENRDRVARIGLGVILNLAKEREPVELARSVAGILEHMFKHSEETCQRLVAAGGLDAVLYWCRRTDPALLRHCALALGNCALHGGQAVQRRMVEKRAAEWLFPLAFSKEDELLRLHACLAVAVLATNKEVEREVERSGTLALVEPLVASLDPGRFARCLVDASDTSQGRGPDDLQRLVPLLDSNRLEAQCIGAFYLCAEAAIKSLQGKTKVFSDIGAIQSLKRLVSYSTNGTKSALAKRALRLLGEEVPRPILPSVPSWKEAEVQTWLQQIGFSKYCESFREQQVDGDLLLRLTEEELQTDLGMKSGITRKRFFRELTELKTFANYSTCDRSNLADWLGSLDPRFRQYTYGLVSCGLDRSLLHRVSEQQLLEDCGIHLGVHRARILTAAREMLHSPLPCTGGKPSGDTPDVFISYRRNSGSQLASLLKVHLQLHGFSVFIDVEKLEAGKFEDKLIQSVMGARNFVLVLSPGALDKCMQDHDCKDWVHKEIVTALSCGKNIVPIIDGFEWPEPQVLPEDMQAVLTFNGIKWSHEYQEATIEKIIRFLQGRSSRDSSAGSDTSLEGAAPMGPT
# Mitogen-activated protein kinase 7 (Homo sapiens), sequence (Q13164 whole entry, looked up, the tested form may be a part): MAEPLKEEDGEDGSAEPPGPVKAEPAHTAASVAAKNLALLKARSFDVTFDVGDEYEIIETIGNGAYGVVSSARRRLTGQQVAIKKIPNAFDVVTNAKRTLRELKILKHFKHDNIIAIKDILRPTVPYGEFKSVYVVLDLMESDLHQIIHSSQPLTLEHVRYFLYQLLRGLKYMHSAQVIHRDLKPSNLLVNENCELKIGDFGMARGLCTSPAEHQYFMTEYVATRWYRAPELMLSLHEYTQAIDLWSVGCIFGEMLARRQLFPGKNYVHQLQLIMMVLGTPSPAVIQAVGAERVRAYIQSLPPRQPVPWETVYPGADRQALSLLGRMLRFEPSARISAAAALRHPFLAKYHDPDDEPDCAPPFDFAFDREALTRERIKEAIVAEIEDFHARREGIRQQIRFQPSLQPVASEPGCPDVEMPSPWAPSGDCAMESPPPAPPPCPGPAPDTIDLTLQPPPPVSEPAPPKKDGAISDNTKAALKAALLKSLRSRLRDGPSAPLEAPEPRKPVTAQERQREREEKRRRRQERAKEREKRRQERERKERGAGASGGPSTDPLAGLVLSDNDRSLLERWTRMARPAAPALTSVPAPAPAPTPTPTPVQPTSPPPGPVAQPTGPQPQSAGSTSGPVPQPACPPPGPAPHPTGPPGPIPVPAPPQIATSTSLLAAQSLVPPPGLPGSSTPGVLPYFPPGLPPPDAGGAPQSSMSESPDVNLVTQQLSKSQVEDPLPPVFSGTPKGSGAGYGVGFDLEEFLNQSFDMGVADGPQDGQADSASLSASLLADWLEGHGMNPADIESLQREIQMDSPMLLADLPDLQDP
structure (smiles),measurement,setting,value
Cc1oc(S(=O)(=O)N2CCCCC2)cc1NC(=O)Nc1ccccc1,fold change,[1]; [14],0.9 (inactive)
same,fold change,[1]; [15],1.24
same,cell count,[1]; [16],5590
same,cell count,[1]; [17],6210
same,SSMD,[2],2.84
same,cell count,[2],6950
same,plate-normalised HSF1 focus index,[2],1.17 (inactive)
S=c1[nH]c(-c2ccccc2)cn1-c1ccccc1,fold change,[1]; [14],0.982 (inactive)
same,fold change,[1]; [15],1.24
same,cell count,[1]; [16],9110
same,cell count,[1]; [17],9280
same,outcome,[3],inactive
same,z-score,[4],-0.15 (inactive)
COCCOc1cc2ncnc(Cl)c2cc1OCCOC,fold change,[1]; [14],1.03 (inactive)
same,fold change,[1]; [15],1.13
same,cell count,[1]; [16],9200
same,cell count,[1]; [17],8960
same,outcome,[3],inactive
same,z-score,[4],-0.675 (inactive)
CCCCCCCCCCOCCC(=O)O,survival,[5],53.3 (inactive)
same,fold change,[1]; [14],0.905 (inactive)
same,fold change,[1]; [15],1.29
same,cell count,[1]; [16],5410
same,cell count,[1]; [17],5970
same,fold fluorescence,[6],6.36 (inactive)
CO/N=C(\C(=O)N[C@@H]1C(=O)N2C(C(=O)O)=C(COC(C)=O)CS[C@H]12)c1csc(N)n1,parasite load remaining,[7],16.7% (inactive)
same,viability,[7],71.5%
same,fold change,[1]; [14],0.894 (inactive)
same,fold change,[1]; [15],1.17
same,cell count,[1]; [16],9420
same,cell count,[1]; [17],10500
same,outcome,[3],inactive
same,z-score,[8]; [18],0.329 (inactive)
same,z-score,[8]; [19],0.781
same,z-score,[4],-0.18 (inactive)
O=C1Nc2ccc(I)cc2C1=Cc1cc(Br)c(O)c(Br)c1,inhibition,[9],-1% (inactive)
same,fluorescence ratio (interference),[10],1 (inactive)
same,fold change,[1]; [14],1.04 (inactive)
same,fold change,[1]; [15],0.568
same,cell count,[1]; [16],7930
same,cell count,[1]; [17],7600
same,outcome,[3],inactive
same,z-score,[8]; [18],-0.141 (inactive)
same,z-score,[8]; [19],-0.283
COCc1cc(O)c(O)c(O)c1-c1c(COC)cc(O)c(O)c1O,survival,[5],106 (inactive)
same,fold change,[1]; [14],1.2 (inactive)
same,fold change,[1]; [15],0.626
same,cell count,[1]; [16],3710
same,cell count,[1]; [17],3100
same,fold fluorescence,[6],5.4 [at 147.8 µM] (inactive)
CCOC(=O)[C@H](CCc1ccccc1)N[C@@H](C)C(=O)N1[C@H](C(=O)O)C[C@H]2CCCC[C@@H]21,inhibition,[9],-4% (inactive)
same,fluorescence ratio (interference),[10],1 (inactive)
same,fold change,[1]; [14],1.13 (inactive)
same,fold change,[1]; [15],0.831
same,cell count,[1]; [16],11100
same,cell count,[1]; [17],9850
same,outcome,[3],inactive
same,remaining NAD,[11],10 nM (inactive)
same,z-score,[4],0.51 (inactive)
Fc1ccc2[nH]c(CN3CCN(c4ccccn4)CC3)cc2c1,fold change,[1]; [14],0.975 (inactive)
same,fold change,[1]; [15],1.18
same,cell count,[1]; [16],8710
same,cell count,[1]; [17],8930
same,outcome,[3],inactive
same,z-score,[4],-1.13 (inactive)
CN(CCCOc1ccc(Cc2ccccc2)cc1)CCC(=O)O,fold change,[1]; [14],0.994 (inactive)
same,fold change,[1]; [15],1.84
same,cell count,[1]; [16],9930
same,cell count,[1]; [17],9990
same,outcome,[3],inactive
same,z-score,[4],0.275 (inactive)
CN(C)CC(O)Cn1c2ccc(Br)cc2c2cc(Br)ccc21 (centres undefined),fold change,[1]; [14],0.735 (inactive)
same,fold change,[1]; [15],1.58
same,cell count,[1]; [16],200
same,cell count,[1]; [17],272
same,outcome,[3],inactive
NC(N)=NCCNS(=O)(=O)c1cccc2cnccc12,survival,[5],124 (inactive)
same,parasite load remaining,[7],46.9% (inactive)
same,viability,[7],111%
same,fold change,[1]; [14],0.914 (inactive)
same,fold change,[1]; [15],0.868
same,cell count,[1]; [16],2220
same,cell count,[1]; [17],2430
same,fold fluorescence,[6],3.91 [at 170.4 µM] (inactive)
COCCOc1cc2nc[nH]c(=O)c2cc1OCCOC,fold change,[1]; [14],1.02 (inactive)
same,fold change,[1]; [15],1.39
same,cell count,[1]; [16],10200
same,cell count,[1]; [17],10100
same,outcome,[3],inactive
same,z-score,[4],1.01 (inactive)
C[C@@H](NCCc1ccc(O)cc1)[C@@H](O)c1ccc(O)cc1,period change,[12],0.07 h (inactive)
same,inhibition,[9],0% (inactive)
same,fluorescence ratio (interference),[10],0.9 (inactive)
same,fold change,[1]; [14],0.982 (inactive)
same,fold change,[1]; [15],1.22
same,cell count,[1]; [16],10600
same,cell count,[1]; [17],10800
same,outcome,[3],inactive
same,remaining NAD,[11],10 nM (inactive)
same,z-score,[4],0.51 (inactive)
NS(=O)(=O)c1ccc(-n2nc(C(F)(F)F)cc2-c2ccc(Cl)cc2)cc1,fold change,[1]; [14],1.1 (inactive)
same,fold change,[1]; [15],0.617
same,cell count,[1]; [16],7530
same,cell count,[1]; [17],6870
same,outcome,[3],inactive
same,z-score,[4],2.57 (active)
CS(=O)(=O)c1ccc(-n2nc(C(F)(F)F)cc2-c2ccc(F)cc2)cc1,fold change,[1]; [14],1.12 (inactive)
same,fold change,[1]; [15],0.872
same,cell count,[1]; [16],9270
same,cell count,[1]; [17],8270
same,outcome,[3],inactive
same,z-score,[4],0.62 (inactive)
CCCCCCCCCCCCCC(=O)N[C@@H](C)[C@H](O)c1ccccc1,survival,[5],95 (inactive)
same,fold change,[1]; [14],0.995 (inactive)
same,fold change,[1]; [15],0.985
same,cell count,[1]; [16],6160
same,cell count,[1]; [17],6200
same,fold fluorescence,[6],3.67 (inactive) and 4.53 (inactive)
CCCC(=O)O,fold change,[1]; [14],0.924 (inactive)
same,fold change,[1]; [15],0.39
same,cell count,[1]; [16],4770
same,cell count,[1]; [17],5160
same,SSMD,[2],1.8
same,cell count,[2],7190
same,plate-normalised HSF1 focus index,[2],1.11 (inactive)
CCCCS(=N)(=O)CC[C@H](N)C(=O)O (some centres undefined),period change,[12],-0.045 h (inactive)
same,inhibition,[9],-2% (inactive)
same,fluorescence ratio (interference),[10],1 (inactive)
same,fold change,[1]; [14],0.972 (inactive)
same,fold change,[1]; [15],2.07
same,cell count,[1]; [16],9810
same,cell count,[1]; [17],10100
same,outcome,[3],inactive
same,luciferase signal,[13],48 AU (inactive)
same,z-score,[4],-0.84 (inactive)
Cn1cc(C(F)(F)F)nc1-c1ccc(OCC(O)CNCCOc2ccc(O)c(C(N)=O)c2)cc1 (centres undefined),period change,[12],-0.065 h (inactive)
same,inhibition,[9],0% (inactive)
same,fluorescence ratio (interference),[10],1 (inactive)
same,fold change,[1]; [14],0.893 (inactive)
same,fold change,[1]; [15],1.45
same,cell count,[1]; [16],9830
same,cell count,[1]; [17],11000
same,outcome,[3],inactive
same,z-score,[4],-0.695 (inactive)

# — PubChem BioAssay
